Assay outcomes (PubChem BioAssay)
B2AR ag: agonists of human beta-2 adrenergic receptor inducing internalization. response, % (test concentration not listed). 340,000 tested, 0.43% active. Am2.2-beta2AR cells, FAP receptor internalization, flow cytometry. P07550;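 active = response above a set limit, near 3 SD of response in nonfluorescent compounds, cut at about 42% in these data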
GRK2 inh: human GRK2 inhibition via aptamer displacement | P25098 | bead flow cytometry, FAM-aptamer displacement from GRK2 | inhibition of aptamer binding, % at 10 µM | 330,000 tested, 0.59% active | AID 488847;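 active = inhibition of aptamer binding above 40%, roughly 3 SD of noise, on plates passing a quality check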;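 note: median bead fluorescence of bound FAM aptamer so fluorescent compounds give negative values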
VLA-4 inh: inhibition in a human VLA-4 binding assay. VLA-4 expressing cells, ligand binding flow cytometry. inhibition, % (about 7 µM as worked out from the volumes in the protocol). AID 2557. 330,000 tested, 0.2% active. P13612; in the data active = inhibition above about 50%
Target sequence (P13612 whole entry, looked up): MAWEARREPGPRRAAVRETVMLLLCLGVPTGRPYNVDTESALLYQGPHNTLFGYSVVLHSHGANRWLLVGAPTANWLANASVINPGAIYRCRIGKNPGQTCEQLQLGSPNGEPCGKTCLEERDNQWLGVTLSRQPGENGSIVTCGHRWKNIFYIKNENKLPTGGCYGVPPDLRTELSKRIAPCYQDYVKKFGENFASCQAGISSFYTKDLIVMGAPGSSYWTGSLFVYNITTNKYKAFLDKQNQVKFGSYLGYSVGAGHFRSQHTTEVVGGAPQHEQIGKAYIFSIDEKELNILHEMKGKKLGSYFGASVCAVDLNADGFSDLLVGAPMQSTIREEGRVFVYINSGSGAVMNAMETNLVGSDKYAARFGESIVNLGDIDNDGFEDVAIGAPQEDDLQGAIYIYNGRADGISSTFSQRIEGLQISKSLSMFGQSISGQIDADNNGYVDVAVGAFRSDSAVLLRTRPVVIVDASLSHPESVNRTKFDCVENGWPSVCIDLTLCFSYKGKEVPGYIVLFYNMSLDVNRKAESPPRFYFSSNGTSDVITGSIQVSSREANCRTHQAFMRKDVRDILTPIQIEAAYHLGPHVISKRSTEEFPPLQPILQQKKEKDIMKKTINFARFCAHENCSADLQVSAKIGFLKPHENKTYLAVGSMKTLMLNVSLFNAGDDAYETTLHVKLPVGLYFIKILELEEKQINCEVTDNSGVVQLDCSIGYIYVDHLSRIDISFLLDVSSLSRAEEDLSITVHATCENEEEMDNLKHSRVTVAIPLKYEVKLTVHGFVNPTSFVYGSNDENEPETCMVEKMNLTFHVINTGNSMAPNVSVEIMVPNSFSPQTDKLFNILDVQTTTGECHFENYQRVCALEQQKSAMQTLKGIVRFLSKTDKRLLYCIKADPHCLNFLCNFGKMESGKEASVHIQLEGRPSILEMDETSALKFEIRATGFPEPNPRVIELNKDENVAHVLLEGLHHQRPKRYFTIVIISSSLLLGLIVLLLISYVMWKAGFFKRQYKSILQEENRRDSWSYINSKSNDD
NTR1 agonist: agonists of human neurotensin receptor NTR1; NTR1-U2OS beta-arrestin-GFP spot imaging, agonist mode; 330,000 tested, 0.17% active; activation, % at 20 µM;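 active = activation at or above 40% of the spot to cytoplasm intensity ratio, with at least 20 cells analyzed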;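 note: 0% = DMSO without peptide and 100% = 100 nM NTR1 peptide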
A1 inh: inhibitors of the anti-apoptotic protein A1, read as caspase activation; caspase activation, % (test concentration not listed); 330,000 tested, 0.066% active; MEF A1-2A-BIM cells, Caspase-Glo 3/7 luminescence, 3 h; percent of clofoctol response, vehicle zero;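 active = over half of replicate activation scores above 10%, or exactly half above 10 with the replicate mean above 10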
* hit, by the source's call; i = inactive; u = inconclusive; x = no result given. An excerpt weighted towards active compounds, which were near 1.3% of everything screened.

SMILES	B2AR ag	GRK2 inh	VLA-4 inh	NTR1 agonist	A1 inh
Cc1cccn2c(=O)nc(SCC(=O)Nc3ccc4c(c3)OCO4)nc12	-1	9	31	2	u
OC(CNCCc1ccc(C(F)(F)F)cc1)COc1cccc2ccccc12 (stereo unspecified)	27	0	2	13	1
CC(C)(C)OC(=O)NCCCCCc1cn([C@@H](CO)C(=O)NCCCCCCCCCCC(=O)N2CCN(C(=O)OC(C)(C)C)CC2)nn1	25	2	18	82*	0
CCOc1ccc(C(=O)/C=C/c2cn(CN3CCN(C)CC3)c3ccccc23)cc1	1	0	-9	49*	0
COc1ccccc1C(=O)NCC(=O)OC(C)C(=O)N1CCOCC1 (stereo unspecified)	-8	0	-1	-1	0
CN(C)Cc1c(C(=O)N/N=C/C2CC=CCC2)nnn1-c1nonc1N (stereo unspecified)	-1	0	4	-1	1
O=C1C(Cl)=C(Nc2ccc3cn[nH]c3c2)C(=O)c2ccccc21	104*	1	26	x	3
Cc1ccc(CCN2CC(C(=O)NC(C)C)CC2=O)cc1 (stereo unspecified)	-3	0	-14	-1	0
O=Cc1cccc(OCc2cccc3ccccc23)c1	71*	0	3	8	1
C(=C1/CCCC2=C1Nc1ncnn1C2c1ccccc1)/c1ccccc1 (stereo unspecified)	x	4	13	73*	2
CCOC(=O)C1CCN(S(=O)(=O)c2c(Cl)ccc3nonc23)CC1	79*	1	8	7	0
O=Cc1c(OCc2ccccc2)ccc2ccccc12	-3	2	-8	5	0
Cn1ncc2c(NCc3cccc(C(F)(F)F)c3)c(C(=O)O)cnc21	x	55*	-3	1	1
O=C(Nc1ccc(Br)cc1)N1CCCC(O)C1 (stereo unspecified)	0	56*	-14	5	0
CCCCn1c(N)c(N(CC)C(=O)c2ccc(Cl)c(Cl)c2)c(=O)[nH]c1=O	5	0	8	0	-1
Cc1cccc(/C=N/NC(=O)c2cc(-c3cccnc3)nc3c2c(C)nn3-c2ccccc2)c1	103*	0	-9	1	-1
CN(c1ccccc1)S(=O)(=O)c1cc(Cl)ccc1Cl	-3	0	51*	-1	-1
O=Cc1s/c(=N\S(=O)(=O)c2ccccc2)n(CCCCl)c1Cl	104*	x	x	x	x
COc1ccc(C2C(O)C(c3c[nH]c4ccccc34)=NN2C(=O)CCl)cc1 (stereo unspecified)	19	0	20	11	8.0*
CC1(C)CC[C@]2(C(=O)n3ccnc3)CC[C@]3(C)[C@H](C(=O)C=C4[C@@]5(C)C=C(C#N)C(=O)C(C)(C)[C@@H]5CC[C@]43C)[C@@H]2C1	59*	x	x	x	x
CCOCCOC(=O)c1[nH]c2c(c1C)C(=O)CC(c1cccs1)C2 (stereo unspecified)	4	4	35	2	5.9*
CCSc1nc2ccccc2n1C(=O)/C=C/c1ccc(OC)c(OC)c1	42*	1	3	32	1
O=C(O)c1cccc(-c2ccc3c(c2)OCO3)c1	0	0	8	0	-2
O=C(/C=C/c1cccc([N+](=O)[O-])c1)c1ccc([N+](=O)[O-])o1	67*	0	16	x	2
CC(C)c1cccc(-c2ccc3c(c2)S(=O)(=O)c2cccc(C(=O)NCc4ccccc4Cl)c2C3=O)c1	0	0	3	4	12*
SMILES	B2AR ag	GRK2 inh	VLA-4 inh	NTR1 agonist	A1 inh
Cc1nc2ccccn2c1C(=O)N=Nc1c(O)n(CCC(C)C)c2ccccc12	45*	0	-6	4	0
C=CCSc1nc2ccccc2n1C(=O)/C=C/c1cc(OC)c(OC)c(OC)c1	86*	1	15	12	2
CC(C)Oc1ccc(S(=O)(=O)N2CCOCC2)cc1NC(=O)C1=COCCO1	-2	0	-9	-2	0
CCOC(=O)c1sc(NC(=O)CCN2C(=O)C3CCCCC3C2=O)cc1C (stereo unspecified)	-10	1	1	-1	0
CCOc1ccc(/C=C2\SC(N3CCc4ccccc4C3)=NC2=O)cc1	68*	3	14	22	-1
CCN(CC(=O)Nc1c(F)cccc1F)C(=O)CSc1nc(C)cc(C)n1	-2	0	-7	1	0
CCOc1cc(N2CCOCC2)c(OCC)cc1NC(=O)CN1CCSC1=O	5	0	-18	1	1
CCc1ccc2nc(N(CCCN(C)C)C(=O)c3ccc(S(=O)(=O)N4CCc5ccccc5C4)cc3)sc2c1	35	18	-6	30	24*
CCCCNc1c(-c2cccc(-c3ccc(OC)cc3)c2)nc2ccc(C)cn12	49*	0	33	36	0
CC(C(=O)c1ccc(Br)cc1)[n+]1cccc2ccccc21 (stereo unspecified)	-220	0	i	-4	0
Cc1ccc(NC(=O)COc2ccccc2C(=O)NCc2ccccc2)cc1	-1	3	2	-1	0
COc1ccc(-c2nn(-c3ccccc3)cc2/C=C/C(=O)N2CCN(c3ccccn3)CC2)cc1	55*	0	2	5	0
CCOC(=O)CSC1=NC(=O)/C(=C/c2ccc(OC)cc2)S1	69*	5	36	8	-1
COc1ccc(CCNC(=O)C(=O)NCC2OCCN2S(=O)(=O)c2ccccc2)cc1 (stereo unspecified)	-23	1	0	0	0
CN(C)S(=O)(=O)c1cc([N+](=O)[O-])ccc1N1CCCCCC1	40	0	0	-2	0
COc1ccc(CCC(C)NCC(C)c2ccccc2)cc1 (stereo unspecified)	-3	0	9	-1	-2
Oc1ccc(/C=N/Nc2ccnc3cc(Cl)ccc23)c(O)c1O	106*	4	0	0	-1
Cc1cccc(C)c1NC(=O)COC(=O)/C=C/c1ccc(S(=O)(=O)N2CCOCC2)cc1	5	0	9	-1	0
O=C(NCc1nc(-c2ccccc2)no1)c1ccc2c(c1)OCO2	0	0	-5	3	1
O=C(NNc1c2ccccc2nc2ccccc12)C12CC3CC(CC(C3)C1)C2	45*	1	6	6	0
CCCCn1c(SCC(=O)c2ccc(O)cc2O)nc2cc(S(N)(=O)=O)ccc21	-2	4	6	0	0
CCOc1ccc(-c2ccc(SCc3ccccn3)nn2)cc1	-4	6	61*	2	-1
CCOC(=O)COc1ccc(/C=C2\NC(=S)N(CC)C2=O)cc1	66*	0	11	4	1
CCCN(CCC)C(=O)C[n+]1cccc(/C=N/O)c1	-11	49*	3	2	0
N#Cc1ccc(NC(=O)Cn2cnc(S(=O)(=O)N3CCc4ccccc43)c2)cc1	6	2	8	2	1
CC(Oc1ccc(Br)cc1)C(=O)Nc1ccc(S(=O)(=O)N(C)C2CCN(C)CC2)cc1 (stereo unspecified)	12	0	-1	6	0
Cc1c(N=C2C=C(Br)C(=O)C(Br)=C2)c(=O)n(-c2ccccc2)n1C	1	x	x	0	x
COc1ccc(-c2cc(=O)oc3c(C)c(OC(=O)c4cccs4)ccc23)cc1	35	4	-7	4	17*
